# According to PubChem BioAssay (NCI):
# Where “and” joins values, the source holds several entries; their conditions need not be identical. Equal entries are not always repeated. This is part of a sample that, as a whole, favours compounds with a hit. Of some 83,000 tested, about 20% had one in any assay.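 Treatment: one concentration, 48 hours, 96-well format. Scoring: percent growth, with anything below 10 considered active.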 Unmarked numbers belong to inactive results. Calls of active or inactive are those of the source.
# System: A498 renal
# Assay: NCI-60 one-dose screen, 48 h (100 = growth as untreated, 0 = no growth, -100 = all killed)
# Conditions: 10 µM unless noted
row,SMILES,growth
1,c1n[nH]cc1-c1nc2ccc3cn[nH]c3c2c2c1CCCC2,93.8%
2,Cc1ccccc1NC(=O)c1cccc(NC(=O)CCl)c1,105%
3,COc1ccc(-c2cc(-c3cc(OC)c(OC)c(OC)c3)[nH]c(=O)c2C#N)cc1,-2.4% (active)
4,O=C(CSc1nc2c(c(=O)[nH]1)CCCC2)Nc1ccccc1C(=O)O,173%
5,FC(F)(F)c1cc2c(Cl)ncnc2n1CCN1CCOCC1,116%
6,O=C(NNC(=O)c1ccc(OCc2nc3ccc(Cl)cc3[nH]2)cc1)Nc1ccc(Cl)c(Cl)c1,182%
7,Clc1ccc(-c2nc3c4c(-c5ccccc5)c(-c5ccccc5)n(Cc5ccccc5)c4ncn3n2)cc1,-17.4% (active)
8,COc1c(B(O)O)cc(F)cc1-c1nc2c(F)cc3[nH]ncc3c2c2c1CCCC2,-30.7% (active)
9,O=C1Nc2cc(-c3ccc(NS(=O)(=O)c4ccc([N+](=O)[O-])cc4)cc3)ccc2/C1=C/c1ccc[nH]1,-33.6% (active)
10,COc1ccc(NC(=O)CSc2nnc(-c3ccc(-c4nc5ccc(Cl)cc5[nH]4)cc3)o2)cc1,60.2%
11,COc1ccc2[nH]c(O)c(N=Nc3nc(-c4ccc(C#N)cc4)cs3)c2c1,13.2%
12,COc1ccc(-c2nc3ccc(-c4nnc(SCC(=O)Nc5ccc(/C(C)=N\O)cc5)o4)cc3[nH]2)cc1,166%
13,CCCCCCCCCCCCCCCCCC(=O)Nc1ccc(OC)cc1,105%
14,CCN1C(=O)N(CC)C2NNC(Sc3c(C(=O)O)c4ccccc4n(CCC(C)C)c3=O)=NC21 (stereo unspecified),76.4%
15,COc1ccc(/C=C/c2nc3ccccc3n3c(-c4cccc([N+](=O)[O-])c4)nnc23)cc1,75.7%
16,COc1ccc(NC(=O)N/N=C/c2c[nH]c3ccccc23)cc1,85.5%
17,CCC(=O)c1cc(C(=O)OC)c2ccc3c4ccccc4ccc3n12,136%

# System: CCRF-CEM leukemia
# Assay: as above
# Conditions: 10 µM unless noted
row,SMILES,growth
1,C=CC(=O)N1CCN(c2ccc3nc4c(nc3c2C(F)(F)F)C(=O)c2ncccc2C4=O)CC1,-17.5% (active)
2,O=C(N/N=C/c1ccc(-c2cccc([N+](=O)[O-])c2)s1)c1[nH]c2ccc(Br)cc2c1-c1ccccc1,91%
3,CCCCNc1ccc2c3c(cccc13)C(=O)N(NCC(O)COc1ccc3c(C)cc(=O)oc3c1)C2=O (stereo unspecified),84.2%
4,CC(=O)Nc1cccc(-n2c(COc3ccc(Br)cc3)nc3ccccc32)c1,95.9% and 98.5%
5,CC(=O)c1c2c(c3ccc4c5ccccc5ccc4n13)C(=O)c1ccccc1C2=O,99.9%
6,CC1=NN(C2=NC(=O)C(CC(=O)Nc3ccccc3C(F)(F)F)S2)C(c2ccc(N(C)C)cc2)C1 (stereo unspecified),36.9%
7,Cc1ccc(C2CC(c3ccc(NC(=O)Nc4ccccc4)cc3)=NN2c2ccc(S(C)(=O)=O)cc2)cc1 (stereo unspecified),9.5% (active)
8,O=C(CSc1nc2sc3c(c2c(=O)n1-c1ccc(Cl)cc1)CCCC3)N/N=C/C=C/c1ccccc1,-33.7% (active)
9,O=C(COc1ccc(/C=C2/C(=O)Nc3ccc(Cl)cc32)cc1)Nc1ccc(Br)cc1,-23.9% (active)
10,CC(C)(C)OC(=O)N1CCC2(CC1)Oc1ccccc1[C@H]1CC(c3ccc(Br)cc3)=NN12,58.2%
11,N#Cc1c(-c2ccc(F)cc2)nc(SCc2ccc(F)cc2)nc1N1CCNCC1,4.49% (active)
12,Cc1ccc(/C=C/C(=O)c2ccc(S(=O)(=O)NCCNc3nc(N(C)C)nc(N4CCOCC4)n3)cc2)cc1,52.1%
13,ClC(Cn1ncc2c(Nc3cccc(Br)c3)nc(SCCN3CCOCC3)nc21)c1ccc(Br)cc1 (stereo unspecified),-6.03% (active)
14,COc1ccc(N=Nc2c(N)nn3c(N)c(C#N)c(-c4ccccc4)nc23)cc1,72.7%
15,Cc1cccc(-c2ccccc2Oc2ccc3nnc(Cl)n3n2)c1,103%
16,CCN1CCN(Cc2ccc(C(=O)Nc3cccc(Nc4ccc5c(OC)cccc5n4)c3)cc2C(F)(F)F)CC1,-30.5% (active)
17,N#CCc1nnc(NC(=O)c2ccc(-n3c(=O)[nH]c4ccccc4c3=O)cc2)s1,101%
18,COc1cc(NC(=O)CSc2nnc(-c3ccc(-c4nc5ccc(Cl)cc5[nH]4)cc3)o2)cc(OC)c1OC,15%
19,c1n[nH]cc1-c1nc2ccc3cn[nH]c3c2c2c1CCCC2,104%
